# Data: PubChem BioAssay (Tox21)
# Inconclusive results are not listed. Calls of active or inactive are those of the source. Calls follow the shape of the dose curve; as a rule, active = well fitted cell-killing curve with a large enough effect in the repeat runs; inconclusive = weak or mixed curves, or effect the other way; inactive = flat fitted curve, though single readings scatter.
# Assay: Human pregnane X receptor (PXR) small molecule agonists, qHTS cell viability counter screen (AID 1346977); also: nearly all actives have a fitted effect of over 50% in size
# Settings: PXR-Luc HepG2 viability, CellTiter-Fluor, 24 h; series mostly up to 92.4 µM; activity change, negative = cytotoxicity: at the top concentration
# Description: U.S. Tox21 Program National Center for Advancing Translational Sciences [NCATS] NIH Chemical Genomics Center [NCGC] U.S. Environmental Protection Agency [EPA] National Institutes of Environmental Health Sciences [NIEHS] National Toxicology Program [NTP] U.S. Food and Drug Administration [FDA] Tox21 Assay Overview: The human pregnane X receptor (hPXR) regulates the expression of several drug metabolizing enzymes and induction of these proteins is a major mechanism for developing drug resistance in cancer. One such key enzyme catalyzing the drug metabolism is cytochrome P450 3A4 (CYP3A4). Changes in CYP3A4 expression affect drug metabolism, thereby reducing the therapeutic efficacy and altering toxicological response to a drug and which finally causes adverse drug interaction. To screen Tox21 libraries for compounds that activate hPXR-mediated CYP3A4 gene expression, PXR-Luc HepG2 cells were used. Also cytotoxicity of the compounds was tested in parallel by measuring the cell viability using CellTiter-Fluor assay system in the same wells.
# Tox21 Assay Protocol Summary: PXR-Luc HepG2 cells were dispensed at 2,000 per well in 5uL of assay medium containing 5% charcoal-stripped FBS into white solid bottom 1536-well plates (Corning Life Sciences, Corning, NY) using a Multidrop Combi (Thermo Scientific, Waltham, MA) dispenser. The assay plates were incubated at 37 C and 5% CO2 for 5hr, and then 23nL of compounds dissolved in DMSO and positive control were transferred using a Pintool station (Wako, San Diego, CA). The assay plates were incubated at 37C and 5% CO2 for 24hr. For cytotoxicity read, after 23hr incubation at 37C, 1uL CellTiter-Fluor reagent (Promega Corporation, Madison, WI) was added to each well of the assay plates using Flying Reagent Dispenser (FRD, Aurora Discovery, San Diego, CA). After 1hr incubation at 37C and 5% CO2, the fluorescence signal was quantified using a ViewLux plate reader (PerkinElmer, Shelton, CT).
# % is scaled to controls: 0 for no effect and ±100 for the full control effect; potency is read from the fitted curve at half-maximal effect.
Compound,"activity change, negative = cytotoxicity",Potency
CCCC(=O)OCC,2.51% (inactive),–
O=C(O)/C=C/c1cnc[nH]1,2.01% (inactive),–
CC(C)c1cccc(C(C)C)c1NC(=O)NS(=O)(=O)c1cc(C(C)(C)O)co1,6.93% (inactive),–
Cc1ccccn1,0.805% (inactive),–
NC(N)=N/N=C/c1c(Cl)cccc1Cl,–,29.8 µM (active)
CCCCCCCCC(CO)CCCCCC (stereo not given),0.75% (inactive),–
CC(C)(C)c1cc(CO)cc(C(C)(C)C)c1O,-4.09% (inactive),–
CC[C@@H]1C[C@H](N(Cc2cc(C(F)(F)F)cc(C(F)(F)F)c2)C(C)=O)c2cc(C(F)(F)F)ccc2N1C(=O)OC(C)C,29.4% (inactive),–
O=C(Cl)c1ccc([N+](=O)[O-])cc1,17.6% (inactive),–
O=C(O)Cc1cc(I)c(Oc2ccc(O)c(I)c2)c(I)c1,1.37% (inactive),–
NC(=S)N/N=C/c1cccnc1,14.6% [at 42.5 µM] (inactive),–
C=CC[N+]1([C@H]2C[C@H]3[C@@H]4CC[C@H]5C[C@H](OC(C)=O)[C@@H](N6CCCCC6)C[C@]5(C)[C@H]4CC[C@]3(C)[C@H]2OC(=O)CC)CCCCC1,-17.3% [at 42.5 µM] (inactive),–
CC(C)(C)c1ccc(S)cc1,8.55% (inactive),–
CCCCOC(=O)/C=C\C(=O)OCCCC,0.174% (inactive),–
CC1CCc2cc(F)cc3c(=O)c(C(=O)O)cn1c23 (stereo not given),-0.98% [at 42.5 µM] (inactive),–
Cc1ccc(C(N)=O)cc1N,8.64% (inactive),–
Oc1ccc(Cc2ccccc2)cc1,6.99% (inactive),–
CC(C)NCC(O)c1cc(O)cc(O)c1 (stereo not given),-1.47% [at 42.5 µM] (inactive),–
Oc1ccc(Sc2ccc(O)cc2)cc1,-19.7% (inactive),–
COc1ccccc1OC(=O)Oc1ccccc1OC,-1.83% [at 42.5 µM] (inactive),–

Compound,"activity change, negative = cytotoxicity",Potency
COc1cc(C(C)(C)C)c(O)c(C(C)(C)C)c1,7.91% (inactive),–
CC(C)CCCC(C)CCO (stereo not given),24.5% (inactive),–
C1CCC2OC2C1 (stereo not given),-1.7% (inactive),–
COCCOCCOCCOCCOC,13.9% (inactive),–
CN1CCC[C@@H]1c1cccnc1,19.4% [at 42.5 µM] (inactive),–
CC(C)NCC(O)COc1ccc(CC(N)=O)cc1 (stereo not given),6.71% (inactive),–
CCCCCCCC/C=C\CCCCCCCC(N)=O,-1.16% (inactive),–
CC(=O)Nc1ccc(/C=N/NC(N)=S)cc1,-9.03% [at 42.5 µM] (inactive),–
CCCCCC(CO)CCC (stereo not given),6.77% (inactive),–
CCCCCCc1ccc(N)cc1,-3.6% (inactive),–
CCOc1ccc2[nH]cc(C(=O)NCc3ccccc3)c(=O)c2n1,-16% (inactive),–
O=C(O)C1CCC(C(=O)O)CC1 (stereo not given),3.93% (inactive),–
O=C1CCCCCO1,0.422% (inactive),–
O=S1(=O)N=C(O)c2ccccc21,1.92% [at 42.5 µM] (inactive),–
Cc1ccc(O)c([C@H](CCN(C(C)C)C(C)C)c2ccccc2)c1,–,11.9 µM (active)
O=[N+]([O-])c1cc[n+]([O-])cc1,–,54.5 µM (active)
CCOC(=O)C1=NN(c2ccccc2)C(=O)C1,10.6% (inactive),–
CCCCCC/C=C/C=O,14.9% (inactive),–
COCCO,11.1% (inactive),–
CCOc1nc2cccc(C(=O)O)c2n1Cc1ccc(-c2ccccc2-c2nn[nH]n2)cc1,6.8% [at 42.5 µM] (inactive),–
